TIM10 inh: growth inhibitors of isogenic TIM10 control yeast, primary screen, counter-screen for tim10-1 yeast inhibitor project, luminescence, uHTS. S. cerevisiae TIM10 strain growth, BacTiter-Glo luminescence, 24 h. inhibition, % at 10 µM. hit rate 1.4% among 330,000. AID 463195, 2010;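 active = inhibition of 40% or more at the single tested concentration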;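 note: wild-type TIM10 isogenic control strain grown at permissive 25 °C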
PfHsp90 yeast 2: growth inhibition of PfHsp90-expressing yeast, primary screen, antimalarial PfHsp90 inhibitor project, S. cerevisiae, BacTiter-Glo luminescence, single point, set 2. BacTiter-Glo ATP, 48 h; yeast lacking PDR1 and PDR3 efflux regulators. inhibition, % at 9.4 µM. hit rate 0.32% among 310,000. AID 504621, 2011;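 active = every replicate shows inhibition above about 80%, whatever the replicate mean, limit read from the data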;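 note: 0% = DMSO neutral controls and 100% = 20 µM radicicol positive controls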
SKKanGAS inh: S. pyogenes SKKanGAS growth inhibitors in kanamycin, primary screen, streptokinase expression inhibitor project, SKKanGAS strain, BacTiter-Glo luminescence. 6 h. inhibition, % at 7.5 µM. hit rate 1.3% among 300,000;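 active = mean replicate score, as percent of positive control median, at least 50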;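 note: strain carries kanamycin resistance gene driven by streptokinase promoter and grows in 40 µg/ml kanamycin; loss of luminescence reflects streptokinase promoter inhibition or plain growth inhibition; 0% = median of DMSO wells and 100% = positive control at its reference dose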
tim23-1 inh: growth inhibitors of tim23-1 mutant yeast, primary screen, luminescence, uHTS; S. cerevisiae tim23-1 growth, BacTiter-Glo luminescence, 24 h; inhibition, % at 20 µM; hit rate 1.3% among 330,000; AID 463212, 2010;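 active = growth inhibition of the mutant yeast at or above 50%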;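 note: temperature-sensitive mutant grown at 25 °C; plate controls were DMSO-treated mutant yeast for no effect and medium wells lacking yeast for full effect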
EBI2 block: EBI2 receptor antagonists, beta-arrestin recruitment, primary screen, cell-based, luminescence, 7a,25-OHC stimulation, uHTS; G-protein coupled receptor 183 (Homo sapiens), P32249; 7a,25-OHC stimulated; inhibition, % at 5 µM; hit rate 0.81% among 360,000; AID 651636, 2012; in the data active = inhibition above about 38%;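 note: enzyme fragment complementation signal reports receptor beta-arrestin coupling in cells; 0% = agonist plus DMSO wells and 100% = wells without agonist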
Target sequence (P32249 whole entry, looked up, the tested form may be a part): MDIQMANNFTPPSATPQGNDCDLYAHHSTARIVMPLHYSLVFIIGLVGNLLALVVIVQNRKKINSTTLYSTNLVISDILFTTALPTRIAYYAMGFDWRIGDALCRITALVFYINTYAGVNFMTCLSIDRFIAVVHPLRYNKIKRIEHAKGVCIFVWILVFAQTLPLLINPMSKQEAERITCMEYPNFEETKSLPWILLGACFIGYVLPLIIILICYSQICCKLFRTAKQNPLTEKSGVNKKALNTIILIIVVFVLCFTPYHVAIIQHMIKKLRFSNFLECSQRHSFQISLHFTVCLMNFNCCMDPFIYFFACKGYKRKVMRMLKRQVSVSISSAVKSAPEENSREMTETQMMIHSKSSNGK
tim10-1 inh: growth inhibitors of tim10-1 mutant yeast, primary screen, luminescence, uHTS | hit rate 2.2% among 330,000 | S. cerevisiae tim10-1 ts strain growth, BacTiter-Glo, 24 h | inhibition, % at 20 µM;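 active = inhibition of at least 40%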;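 note: mutant grown at 25 °C; 0% = DMSO wells with yeast and 100% = wells holding no yeast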
tim10-1 conf: growth inhibitors of tim10-1 mutant yeast, confirmation, single concentration, luminescence, S. cerevisiae; shares compounds with tim10-1 inh; S. cerevisiae tim10-1 ts strain growth, BacTiter-Glo, 24 h; inhibition, % at 20 µM; hit rate 56% among 7,400; AID 463213, 2010;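 active = inhibition of yeast growth at or above a set limit in either of two repeat tests at 20 µM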;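 note: tim10-1 mutant grown at permissive 25 °C to find synthetic lethal compounds; 0% = DMSO yeast wells and 100% = medium wells without yeast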
TIM10 conf: growth inhibitors of wild-type TIM10 yeast, confirmation, counter-screen for tim10-1 synthetic lethality project, single concentration, luminescence, S. cerevisiae; shares compounds with TIM10 inh; S. cerevisiae tim10 strain growth, BacTiter-Glo luminescence, 24 h; inhibition, % at 10 µM; hit rate 63% among 4,600; AID 463215, 2010;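 active = inhibition of yeast growth at or above a set limit in either of two replicates at 10 µM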;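 note: this counterscreen used the strain with wild-type TIM10; 0% = yeast with DMSO and 100% = medium wells lacking yeast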
tim23-1 confirm: tim23-1 mutant yeast growth inhibitors, confirmation, luminescence, single concentration; shares compounds with tim23-1 inh; S. cerevisiae tim23-1 growth, BacTiter-Glo luminescence, 24 h; inhibition, % at 20 µM; hit rate 83% among 4,400; AID 463218, 2010;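 active = inhibition above about 39% in either of two replicate wells at 20 µM, limit read from the data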;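 note: temperature-sensitive tim23-1 mutant grown at 25 °C; 0% = DMSO wells with yeast and 100% = medium wells without yeast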
Active calls of the source: *; · = not tested or not shown. Shown are actives, neighbours in structure and some others; about 4.7% of the full set was active somewhere.

SMILES | TIM10 inh | PfHsp90 yeast 2 | SKKanGAS inh | tim23-1 inh | EBI2 block | tim10-1 inh | tim10-1 conf | TIM10 conf | tim23-1 confirm
Cc1ccc(C(=O)/C=C/c2ccc(-c3ccccc3[N+](=O)[O-])o2)cc1 | 39 | 6 | -3 | 31 | -12 | 37 | · | · | ·
COc1ccc(CNC(=S)Nc2ccc(F)c(Cl)c2)cc1OC | 15 | 8 | -1 | 6 | 3 | 10 | · | · | ·
CCOC(=O)N1CCC(N2CCCC(C(=O)c3ccc4cc(OC)ccc4c3)C2)CC1 (configuration not stated) | 9 | 6 | · | -86 | -3 | -17 | · | · | ·
Cc1ccc2c(c1)C(=O)C(=O)N2CCCOc1ccccc1C | 18 | -13 | -12 | 22 | 10 | 10 | · | · | ·
S=c1[nH]nc(C2CCCCC2)n1/N=C/C=C/c1ccccc1 | 39 | -21 | 4 | 57* | 21 | 54* | 31 | · | 37
COc1ccccc1OCc1cc(C(=O)N2CCN(C)C(c3ccccc3)C2)no1 (configuration not stated) | 29 | 107* | -5 | 55* | 10 | 52* | 27 | · | 37
CC1CCN(C(=O)c2ccc([N+](=O)[O-])o2)CC1 | 6 | -8 | 0 | 56* | -21 | 41* | 40* | · | 58*
Cc1cc(C)c2c(N)c(S(=O)c3ccc(C(C)(C)C)cc3)sc2n1 (configuration not stated) | 35 | -5 | 0 | 60* | 6 | 63* | 44* | · | 62*
CCOC(=O)c1nnc(-c2cccs2)nc1Oc1ccccc1C(=O)OC | 49* | 9 | -1 | 51* | -12 | 41* | 27 | 35* | 50*
Cc1ccc(-c2ccc(/C=C/C(=O)c3ccccc3)o2)cc1 | 67* | 8 | -6 | 62* | 22 | 62* | 69* | 67* | 78*
O=C(/C=C/c1ccccc1)N1CCOCC1 | 4 | -18 | -12 | 2 | 22 | -4 | · | · | ·
Oc1c(Br)cc(Br)cc1C=Nc1cccc2ncccc12 | -5 | -5 | 24 | 83* | 3 | 55* | 41* | · | 86*
Cc1cccc(CNC(=O)c2ccccc2NC(=O)C2=CSCCO2)c1 | 0 | -25 | -10 | 15 | 6 | 21 | · | · | ·
COc1ccc(-n2cnc3cc(NCc4cccs4)ccc32)cc1 | 34 | 15 | 31 | 58* | 0 | 40* | -1 | · | 41*
COc1ccc(C2=CC(=O)N(Nc3ccccc3)C2=O)cc1 | 54* | · | · | 81* | 4 | 49* | 50* | 55* | 77*
CC(=O)c1c(C)[nH]c(C(=O)OCC(=O)c2ccc(C)s2)c1C | 17 | · | · | 22 | 0 | 3 | · | · | ·
O=C1C(Cl)=C(NCc2cccnc2)C(=O)c2ccccc21 | 39 | 4 | 0 | 69* | -1 | 45* | 30 | · | 64*
O=C1CC(N2CCC(c3nc4ccccc4o3)CC2)C(=O)N1c1ccc(F)cc1 (configuration not stated) | 13 | -6 | 1 | 18 | -13 | 8 | · | · | ·
C=CCOC(=O)C(C#N)c1nc2ccccc2nc1N1CCN(Cc2ccccc2)CC1 (configuration not stated) | 36 | 1 | · | 50* | 33 | 47* | 36* | · | 43*
